# Measurements taken from the supplement of paper PMC10849652.
# Targets with a hit are over-represented here; the source holds about 7,900 in all. About 0.6% of all pairs of compound and target were hits. A number with no mark means an inactive call.
# What was measured:
# Experiment in all cases: log2 fold change, soluble protein after heating vs DMSO (PISA); higher = thermal stabilisation; K562 cells, 10 uM, 30 min; active = over 0.2 and 3.5 SD of the protein, either way, in both replicates (recomputed)
# [1] = compound: C1COCCN1CCN2C3=CC=CC=C3N=C2NC(=O)C4=CC(=CC=C4)[N+](=O)[O-] [IRAK-1-4 Inhibitor I]
# How it was run: (§1)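 Values are thermal stability changes relative to control samples and are taken from duplicates. They are stated as log2 fold changes. Before quantification by TMTpro 16plex LC-MS/MS with equalised channel sums, K562 cells at 2×10^6 cells/mL were treated with 10 μM compound for 30 min, heated in aliquots for 3 min across 48°C-58°C, pooled, extracted in PBS with 0.5% NP-40 at 4°C, and centrifuged at 21,000xg for 90 min to give the soluble supernatant.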
# [2] = compound: C=CC(=O)N1CCC[C@@H](n2nc(-c3ccc(Oc4ccccc4)cc3)c3c(N)ncnc32)C1 [ibrutinib]
# How it was run: as §1
# [3] = compound: CC(=O)c1cnc2ccc(-c3cc(Cl)c(O)c(Cl)c3)nc2c1N[C@H]1CC[C@H](CN(C)C)CC1
# How it was run: as §1
# [4] = compound: CC(C)(O)CC(=O)NCCn1ccc2ncnc(Nc3ccc(Oc4cccc(C(F)(F)F)c4)c(Cl)c3)c21
# How it was run: as §1
# [5] = compound: CC(C)C1=C2N=C(C=C(N2N=C1)NCC3=CC=CC=C3)NCCCCCCN
# How it was run: as §1
# [6] = compound: CC(C)N(C[C@H]1O[C@@H](n2cnc3c(N)ncnc32)[C@H](O)[C@@H]1O)[C@H]1C[C@@H](CCc2nc3cc(C(C)(C)C)ccc3[nH]2)C1 [pinometostat]
# How it was run: as §1
# [7] = compound: CC1=C(C(CC(=O)N1)C2=CC=C(C=C2)C(F)(F)F)C(=O)NC3=C(C=C4C(=C3)C=NN4)F
# How it was run: as §1
# [8] = compound: CC(C)(C)Cn1c(N)nc2ccc(-c3[nH]c(C(C)(C)C)nc3-c3ccc(F)cc3)nc21 [ralimetinib]
# How it was run: as §1
# [9] = compound: CC(C)C[C@@H](C=O)NC(=O)[C@H](CC(C)C)NC(=O)[C@H](CC(C)C)NC(=O)OCc1ccccc1
# How it was run: as §1
# [10] = compound: CC1=C(C2=C(C=C1)C(=O)C3=CC=CC=C3N2CCCN)C
# How it was run: as §1
# UniProt Q9Y6X9, sequence (Q9Y6X9 whole entry, looked up): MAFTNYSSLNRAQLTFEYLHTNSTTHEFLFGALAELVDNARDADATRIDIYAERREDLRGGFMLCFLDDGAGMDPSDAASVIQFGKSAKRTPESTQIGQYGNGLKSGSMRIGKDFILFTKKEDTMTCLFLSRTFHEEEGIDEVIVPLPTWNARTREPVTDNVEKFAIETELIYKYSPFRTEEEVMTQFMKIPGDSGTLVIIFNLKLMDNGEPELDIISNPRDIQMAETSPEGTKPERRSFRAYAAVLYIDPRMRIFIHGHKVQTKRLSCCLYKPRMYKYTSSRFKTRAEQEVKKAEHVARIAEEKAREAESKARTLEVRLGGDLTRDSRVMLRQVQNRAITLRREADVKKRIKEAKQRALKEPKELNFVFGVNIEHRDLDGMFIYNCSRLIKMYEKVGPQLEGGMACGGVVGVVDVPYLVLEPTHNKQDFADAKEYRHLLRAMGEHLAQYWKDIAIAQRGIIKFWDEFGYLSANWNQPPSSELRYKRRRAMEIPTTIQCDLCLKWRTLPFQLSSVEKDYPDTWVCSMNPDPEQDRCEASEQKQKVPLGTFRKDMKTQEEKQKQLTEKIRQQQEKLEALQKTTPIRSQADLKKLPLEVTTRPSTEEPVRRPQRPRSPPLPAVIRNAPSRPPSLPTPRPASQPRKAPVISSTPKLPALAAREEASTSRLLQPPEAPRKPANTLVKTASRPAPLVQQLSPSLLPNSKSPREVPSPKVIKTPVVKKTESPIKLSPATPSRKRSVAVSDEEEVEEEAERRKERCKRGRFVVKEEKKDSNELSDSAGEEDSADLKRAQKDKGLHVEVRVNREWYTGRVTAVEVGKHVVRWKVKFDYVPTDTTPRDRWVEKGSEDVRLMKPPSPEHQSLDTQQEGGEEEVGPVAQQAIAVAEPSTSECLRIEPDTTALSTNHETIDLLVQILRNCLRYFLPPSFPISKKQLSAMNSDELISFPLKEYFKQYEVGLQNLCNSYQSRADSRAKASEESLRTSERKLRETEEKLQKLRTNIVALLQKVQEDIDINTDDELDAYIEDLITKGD
# UniProt O43913, sequence (O43913 whole entry, looked up): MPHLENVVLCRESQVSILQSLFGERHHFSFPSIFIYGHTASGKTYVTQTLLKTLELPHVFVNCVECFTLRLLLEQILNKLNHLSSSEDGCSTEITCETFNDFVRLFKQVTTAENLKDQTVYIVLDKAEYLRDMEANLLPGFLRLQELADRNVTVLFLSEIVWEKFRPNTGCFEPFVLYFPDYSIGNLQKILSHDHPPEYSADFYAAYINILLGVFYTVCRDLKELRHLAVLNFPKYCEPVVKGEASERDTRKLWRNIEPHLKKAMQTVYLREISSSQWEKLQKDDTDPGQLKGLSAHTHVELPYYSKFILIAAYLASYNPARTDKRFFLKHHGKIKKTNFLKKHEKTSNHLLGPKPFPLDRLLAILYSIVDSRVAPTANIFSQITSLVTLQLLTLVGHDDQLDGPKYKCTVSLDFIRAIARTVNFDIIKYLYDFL
# UniProt P51956, sequence (P51956 whole entry, looked up): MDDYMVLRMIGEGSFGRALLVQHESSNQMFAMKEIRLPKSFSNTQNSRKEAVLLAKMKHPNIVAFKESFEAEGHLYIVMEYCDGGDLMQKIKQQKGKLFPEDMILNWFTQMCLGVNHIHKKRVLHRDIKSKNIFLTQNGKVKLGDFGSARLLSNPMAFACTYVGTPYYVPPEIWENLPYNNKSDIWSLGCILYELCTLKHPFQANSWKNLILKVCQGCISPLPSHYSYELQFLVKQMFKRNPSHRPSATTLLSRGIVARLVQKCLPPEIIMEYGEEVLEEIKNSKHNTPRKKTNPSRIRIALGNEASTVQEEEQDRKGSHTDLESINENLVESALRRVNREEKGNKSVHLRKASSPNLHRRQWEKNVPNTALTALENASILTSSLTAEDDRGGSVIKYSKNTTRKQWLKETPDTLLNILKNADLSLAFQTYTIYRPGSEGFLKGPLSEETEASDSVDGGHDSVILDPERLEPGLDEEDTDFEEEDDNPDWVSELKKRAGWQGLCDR
# UniProt P53370, sequence (P53370 whole entry, looked up): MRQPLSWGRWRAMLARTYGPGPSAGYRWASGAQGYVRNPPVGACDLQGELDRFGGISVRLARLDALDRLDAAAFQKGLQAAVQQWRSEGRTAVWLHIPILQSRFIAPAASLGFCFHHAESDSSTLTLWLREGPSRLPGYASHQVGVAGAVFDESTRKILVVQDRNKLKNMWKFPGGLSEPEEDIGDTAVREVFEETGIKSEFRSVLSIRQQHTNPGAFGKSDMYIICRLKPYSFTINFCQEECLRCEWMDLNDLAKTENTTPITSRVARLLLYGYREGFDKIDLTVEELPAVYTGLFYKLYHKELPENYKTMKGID
# UniProt Q9BS92, sequence (Q9BS92 whole entry, looked up): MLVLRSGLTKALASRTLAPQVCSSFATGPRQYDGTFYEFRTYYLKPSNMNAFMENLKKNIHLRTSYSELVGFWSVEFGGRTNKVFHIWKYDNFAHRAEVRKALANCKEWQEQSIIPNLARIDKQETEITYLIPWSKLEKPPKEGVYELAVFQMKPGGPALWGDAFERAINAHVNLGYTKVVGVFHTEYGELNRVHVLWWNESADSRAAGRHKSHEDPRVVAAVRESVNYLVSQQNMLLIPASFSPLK
# UniProt O15460, sequence (O15460 whole entry, looked up): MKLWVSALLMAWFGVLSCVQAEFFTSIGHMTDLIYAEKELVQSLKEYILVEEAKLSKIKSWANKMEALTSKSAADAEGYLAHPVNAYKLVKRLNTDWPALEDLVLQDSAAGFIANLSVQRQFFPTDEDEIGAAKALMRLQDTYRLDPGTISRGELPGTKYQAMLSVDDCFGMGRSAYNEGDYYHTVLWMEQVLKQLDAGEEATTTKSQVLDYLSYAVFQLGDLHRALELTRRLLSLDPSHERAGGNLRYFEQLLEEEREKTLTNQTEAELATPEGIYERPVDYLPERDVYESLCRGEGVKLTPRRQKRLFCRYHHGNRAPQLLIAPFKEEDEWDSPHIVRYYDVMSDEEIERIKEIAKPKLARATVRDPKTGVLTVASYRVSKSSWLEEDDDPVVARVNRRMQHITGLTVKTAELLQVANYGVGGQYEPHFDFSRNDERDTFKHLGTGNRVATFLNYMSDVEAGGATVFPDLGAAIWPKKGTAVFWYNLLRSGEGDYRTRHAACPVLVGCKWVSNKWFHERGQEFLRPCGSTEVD
# UniProt Q86TA1, sequence (Q86TA1 whole entry, looked up): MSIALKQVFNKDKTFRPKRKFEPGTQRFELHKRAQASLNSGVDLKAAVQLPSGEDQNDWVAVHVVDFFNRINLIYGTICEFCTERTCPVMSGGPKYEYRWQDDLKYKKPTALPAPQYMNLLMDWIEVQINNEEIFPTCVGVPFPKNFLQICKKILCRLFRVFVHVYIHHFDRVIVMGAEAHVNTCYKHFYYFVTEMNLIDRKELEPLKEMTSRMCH
# UniProt O75052, sequence (O75052 whole entry, looked up): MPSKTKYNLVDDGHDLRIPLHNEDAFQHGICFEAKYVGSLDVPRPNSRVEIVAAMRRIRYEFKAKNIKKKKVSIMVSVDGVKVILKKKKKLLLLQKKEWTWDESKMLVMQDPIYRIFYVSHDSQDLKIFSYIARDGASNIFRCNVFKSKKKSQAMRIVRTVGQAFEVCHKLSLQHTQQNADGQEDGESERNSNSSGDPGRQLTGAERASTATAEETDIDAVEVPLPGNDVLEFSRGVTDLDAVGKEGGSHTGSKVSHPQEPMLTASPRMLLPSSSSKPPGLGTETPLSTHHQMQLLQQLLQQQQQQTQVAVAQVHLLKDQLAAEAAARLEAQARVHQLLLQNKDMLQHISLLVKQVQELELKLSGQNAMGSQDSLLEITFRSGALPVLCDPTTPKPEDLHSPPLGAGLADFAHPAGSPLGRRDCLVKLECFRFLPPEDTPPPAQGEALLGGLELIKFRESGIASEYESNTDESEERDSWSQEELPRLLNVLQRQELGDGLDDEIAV
# UniProt Q86VX9, sequence (Q86VX9 whole entry, looked up): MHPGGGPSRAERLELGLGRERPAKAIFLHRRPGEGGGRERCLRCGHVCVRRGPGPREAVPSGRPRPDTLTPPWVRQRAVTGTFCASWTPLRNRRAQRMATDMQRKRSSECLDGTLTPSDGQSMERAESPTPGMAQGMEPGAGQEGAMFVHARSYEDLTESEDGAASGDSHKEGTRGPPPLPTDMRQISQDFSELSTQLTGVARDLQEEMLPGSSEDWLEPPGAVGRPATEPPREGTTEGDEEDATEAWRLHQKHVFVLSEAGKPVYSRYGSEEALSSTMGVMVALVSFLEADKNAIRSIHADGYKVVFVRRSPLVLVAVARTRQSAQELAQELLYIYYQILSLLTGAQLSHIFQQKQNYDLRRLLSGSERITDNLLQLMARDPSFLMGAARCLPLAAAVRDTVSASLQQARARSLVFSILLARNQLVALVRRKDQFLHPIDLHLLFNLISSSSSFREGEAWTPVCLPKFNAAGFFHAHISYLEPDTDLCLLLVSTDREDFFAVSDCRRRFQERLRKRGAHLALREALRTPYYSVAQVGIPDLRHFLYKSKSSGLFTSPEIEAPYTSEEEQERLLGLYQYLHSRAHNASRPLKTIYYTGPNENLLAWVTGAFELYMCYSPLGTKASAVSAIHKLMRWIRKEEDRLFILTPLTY
# UniProt Q9H3L0, sequence (Q9H3L0 whole entry, looked up): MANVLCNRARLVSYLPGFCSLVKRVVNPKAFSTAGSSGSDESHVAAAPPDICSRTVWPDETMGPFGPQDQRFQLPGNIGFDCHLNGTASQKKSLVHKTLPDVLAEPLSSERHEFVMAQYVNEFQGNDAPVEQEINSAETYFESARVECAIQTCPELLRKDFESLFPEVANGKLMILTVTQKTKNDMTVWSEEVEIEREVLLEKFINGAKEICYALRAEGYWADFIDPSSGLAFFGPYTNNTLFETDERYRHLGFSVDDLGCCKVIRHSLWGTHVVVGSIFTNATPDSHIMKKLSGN
# UniProt Q9BV86, sequence (Q9BV86 whole entry, looked up): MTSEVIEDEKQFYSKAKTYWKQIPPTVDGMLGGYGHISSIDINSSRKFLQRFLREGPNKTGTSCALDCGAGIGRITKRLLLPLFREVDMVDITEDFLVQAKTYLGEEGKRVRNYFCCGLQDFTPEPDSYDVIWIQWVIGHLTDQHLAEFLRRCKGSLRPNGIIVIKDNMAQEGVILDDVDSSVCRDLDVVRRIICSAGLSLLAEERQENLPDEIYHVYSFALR
Target,log2 fold change [1],log2 fold change [2],log2 fold change [3],log2 fold change [4],log2 fold change [5],log2 fold change [6],log2 fold change [7],log2 fold change [8],log2 fold change [9],log2 fold change [10]
NELFCD (UniProt Q8IXH7),-0.038,-0.18,-0.04,-0.394,0.101,0.017,-0.036,,,
MORC2 (UniProt Q9Y6X9),-0.292,0.042,-0.201,-0.074,-0.084,0.038,,,,
MT-ND2 (UniProt P03891),-0.021,-0.042,-0.171,,-0.221,-0.075,-0.076,-0.119,-0.089,0.113
OPA1 isoform 2 (UniProt O60313),-0.008,-0.009,-0.05,-0.201,-0.375 (active),0.03,-0.006,0.043,0.004,0.1
MRPS2 (UniProt Q9Y399),-0.043,0.109,-0.011,-0.035,-0.03,0.002,0.002,-0.02,0.08,-0.079
NTMT1 (UniProt Q9BV86),0,0.011,-0.046,-0.053,0.095,-0.029,-0.082,-0.02,-0.052,0.157
ORC5 (UniProt O43913),0.024,-0.014,-0.306,,-0.134,0.128,-0.005,0.015,0.005,0.08
NUDT1 (UniProt P36639),0.025,0.943 (active),0.816 (active),-0.263,0.946 (active),-0.017,-0.069,1.69 (active),-0.082,0.074
NOP2 isoform 4 (UniProt P46087),-0.111,-0.278,0.308,0.163,0.241,0.325,-0.062,0.205,0.194,-0.474
MMADHC (UniProt Q9H3L0),0.014,-0.056,-0.011,,0.039,0.182,-0.118,0.073,0.076,-0.137
NFX1 (UniProt Q12986),-0.028,0.083,-0.002,0.099,-0.051,0.182,0.011,0.178,0.227,-0.043
PAFAH2 (UniProt Q99487),0.106,0.048,-0.012,,0.025,-0.011,,-0.033,0.007,0.02
NME1 isoform 2 (UniProt P15531),0.021,0.107,-0.007,0.03,0.041,-0.017,-0.192,-0.035,0.032,0.038
NNMT (UniProt P40261),0.035,0.06,-0.028,-0.026,-0.026,0.276 (active),-0.002,,,-0.006
NOS1AP (UniProt O75052),,-0.061,,-0.073,-0.026,,,0.07,1.38 (active),0.154
MITF (UniProt O75030),0.166,,-0.212,,-0.581 (active),0.074,0.158,,,
P4HA2 (UniProt O15460),-0.072,0.168,,0.045,-0.017,0.06,0.039,0.038,0.062,0
MYLK (UniProt Q15746),-0.051,-0.101,,,-0.207,-0.051,-0.269,0.524,-0.181,-0.136
NPC1L1 (UniProt Q9UHC9),0.014,0.047,-0.008,,,-0.136,-0.614,,,0.085

Target,log2 fold change [1],log2 fold change [2],log2 fold change [3],log2 fold change [4],log2 fold change [5],log2 fold change [6],log2 fold change [7],log2 fold change [8],log2 fold change [9],log2 fold change [10]
NIPSNAP3B (UniProt Q9BS92),0.048,0.082,0.026,,0.045,0.056,0.07,,,0.049
"MTHFD1, A0A384N5Y3",,0.002,-0.085,-0.034,,,-0.024,0,-0.008,0.049
OSBPL3 (UniProt Q9H4L5),-0.083,,-0.277,0.252,0.506,0.204,-0.165,0.309,0.206,-0.069
MOB3B (UniProt Q86TA1),-0.26,-0.001,-0.026,,-0.169,-0.056,-0.116,,,0.024
NKTR (UniProt P30414),,-0.191,,,0.084,,,,,
MOB2 isoform 3 (UniProt Q70IA6),,-0.061,,-0.15,-0.01,,-0.037,0.039,-0.021,0.106
NIPSNAP2 (UniProt C9J7B1),,0.052,-0.389,,,,,,,
NEK3 (UniProt P51956),0.104,,-0.184,-0.015,0.127,-0.015,-0.028,-0.168,0.098,0.018
MSANTD2 (UniProt Q6P1R3),,,,0.047,,,,,,0.012
NUDT7 (UniProt P0C024),-0.02,0.205,,-0.467,0,-0.231,0.129,-0.52,0.207,0.039
ORC3 (UniProt Q9UBD5),,,-0.031,,,,,,,
NA (UniProt B2RBV5),,0.069,,-0.037,,,-0.314,,,
MXRA7 isoform 3 (UniProt P84157),,,,,,,,-0.031,0.151,
NUDT6 (UniProt P53370),-0.143,,,-0.106,-0.033,0.071,-0.161,0.183,0.035,0.283
MLH1 (UniProt P40692),,-0.018,-0.112,-0.347,,,,,,0.008
"NA, A0A1W2PSA9",,,-0.13,,,,,0.004,0.122,-0.27
NEU3 isoform 2 (UniProt Q9UQ49),,,,,-0.984 (active),,,,,
MON1A (UniProt Q86VX9),-0.005,0.231,,-0.012,-0.151,0.002,0.049,-0.213,0.032,0.129
MRM2 (UniProt Q9UI43),,,-0.119,,-0.075,,0.057,,,0.104
